Data on eight molecules can be found in PubChem BioAssay (NCATS).

Assay [1] is described as follows: AP1 Signaling Pathway (AID 357).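 Note: ME-180 reporter cells stimulated with EGF at its EC50 level; % is set by controls: 0 for no effect and ±100 for the full control effect.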 As to conditions: ME-180 AP-1-bla reporter, EGF-induced, beta-lactamase ratio, 5 h; at 7.69 µM (top of the series) unless noted. Summed up: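 Beta-lactamase reporter under AP-1 response element, ME-180 background. Stimulus: EC50 EGF. Compound exposure 5 h, 37 °C. Detection: CCF4, 2.5 h RT, 460/530 nm. Values: AC50 from titration.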

Assay [2] deals with Cytochrome P450 1A2 (Homo sapiens) (UniProt P05177). Description: p450-cyp1a2 (AID 410; calls by dose curve;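 note: -100% = full effect of reference inhibitor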). Summed up: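 20nM CYP1A2 with 100uM Luciferin-ME (at Km) in 100mM KPO4; compound preincubated 10 min, NADPH regeneration added, 60 min at room temperature. Luciferin quantified by luminescence after detection reagent; normalized to 57 uM furafylline.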
Assay [3] in a line: Stat Signaling Pathway (AID 446).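 Note: ME-180 cervical cancer cells given 40 pM IL-6 alongside compound; SIE-controlled beta-lactamase reporter measured as 460/530 nm FRET emission ratio; % is set by controls: 0 for no effect and ±100 for the full control effect.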 As to conditions: ME-180 (cervical carcinoma) SIE beta-lactamase reporter, IL-6 stimulated, 5 h; at 7.69 µM (top of the series) unless noted. Summed up: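 IL-6/STAT signaling read in ME-180 cells via an SIE beta-lactamase reporter. Stimulus was 40 pM IL-6 (its AC50) for 5 hrs, so both activation and inhibition register.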
The target of assay [4] is Glucocorticoid receptor (Homo sapiens) (UniProt P04150). The assay can be described thus: GR-GFP Redistribution (AID 450;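 active = compounds whose dose series gives a full or clear partial fitted curve of increased nuclear translocation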; note: potency is the fitted concentration of half-maximal effect). As to conditions: U2OS GR-GFP nuclear translocation, laser cytometry, 2 h.
Assay [5] shares this target. The assay can be described thus: GR-EFC Redistribution (AID 451; calls by dose curve; note: potency is the fitted concentration of half-maximal effect). As to conditions: CHO-K1 GR-EFC translocation, beta-gal luminescence, 2 h. Summed up:
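CHO-K1 cells expressing nuclear EA and GR-ED fragments of b-gal; compounds titrated up to 46 uM final, 2 h at 37 C. GR nuclear translocation read as complemented b-gal luminescence after 1 h RT detection.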

Assay [6] concerns the target Mitogen-activated protein kinase 10 (Mus musculus) (UniProt Q61831). The assay can be described thus: JNK3 AlphaScreen Assay (AID 530).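 Note: kinase came from lysate of stimulated human HepG2 cells; signal reports phosphorylation of biotinylated GST-cJun 1-79 at Ser73 with 10 µM ATP; % is set by controls: 0 for no effect and ±100 for the full control effect.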 Summed up: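 Pre-activated (IL-1β/TNFα) JNK3 in HepG2 lysates phosphorylates biotin-GST-cJun(1-79), 10 uM ATP; anti-phospho-cJun(Ser73) AlphaScreen read at room temperature, pH 7.6 Tris buffer. Compounds pre-incubated 15 min as titrations.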
In general terms: Alpha assays give light when donor and acceptor beads are brought close together.

Assay [7] deals with Guanine nucleotide-binding protein G(i) subunit alpha-1 (Homo sapiens) (UniProt P63096). Description: qHTS Assay for Inhibitors of RGS12 GoLoco Motif Activity (Green Fluorophore) (AID 879; active = well fitted curve in the direction sought with a large enough effect; an effect the other way counts as inactive or inconclusive;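 note: 0% = labeled peptide with Gαi1 and full inhibition = labeled peptide alone without protein; negative values mean loss of peptide binding seen as reduced polarization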). Summed up: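 Fluorescence polarization assay: 50 nM Gαi1 with 10 nM FITC-labeled RGS12 GoLoco peptide in 10 mM Tris pH 7.5, 150 mM NaCl, 0.1 mM GDP, 0.05% NP40, 10 min at room temperature with compound.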

In assay [8] the target is Cytochrome P450 2C19 (Homo sapiens) (UniProt P33261). The assay can be described thus: qHTS Assay for Inhibitors and Substrates of Cytochrome P450 2C19 (AID 899; active = well fitted curve in the direction sought with a large enough effect; an effect the other way counts as inactive or inconclusive; note: % is set by controls: 0 for no effect and ±100 for the full control effect; nearly all actives have a fitted effect of over 60% in size). Summed up:
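Signal comes from luciferase acting on luciferin released by CYP2C19-mediated hydroxylation of Luciferin-H EGE, 10uM (KM). Assay mix: 5nM enzyme, 50mM KPO4; 60 min at 37C with NADPH regeneration. Data normalized against 57uM ketoconazole.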
On the technique in general: qHTS replaces the single test concentration by a dilution series.

A short description of assay [9]: qHTS Assay for Identification of Small Molecule Agonists for Thrombopoietin (TPO) Signaling Pathway (AID 917; active = well fitted curve in the direction sought with a large enough effect; an effect the other way counts as inactive or inconclusive; note: % is set by controls: 0 for no effect and ±100 for the full control effect). The procedure, abridged: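 Murine Ba/F3 cells expressing human TPO receptor and GPIIb-promoter luciferase, IL-3-starved overnight, given compound plus TPO at 26 pM (EC50). After 24 h at 37 C, 5% CO2, luminescence read.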
The target in assay [10] is Muscarinic acetylcholine receptor M1 (Rattus norvegicus) (UniProt P08482). Description: qHTS Assay for Antagonists of Acetylcholine Muscarinic M1 Receptor: Kinetic Measurement of Intracellular Calcium Response (AID 943; active = well fitted curve in the direction sought with a large enough effect; an effect the other way counts as inactive or inconclusive; note: nearly all actives have a fitted effect of over 75% in size). The procedure, abridged: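 CHO cells expressing rat M1 receptor, Fluo-4 loaded, preincubated 10 min with compound, then stimulated with EC80 carbachol (100 nM final). Kinetic calcium fluorescence over 4 min; response taken as peak over basal signal.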

The target is the same in assay [11]. The assay can be described thus: qHTS Assay for Antagonists of Acetylcholine Muscarinic M1 Receptor: Measurement of IP-One Response (AID 944; active = well fitted curve in the direction sought with a large enough effect; an effect the other way counts as inactive or inconclusive; note: nearly all actives have a fitted effect of over 75% in size). Summed up: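 CHO cells stably expressing rat M1, pretreated 10 min with compound, then stimulated 30 min with carbachol at EC80 (200 nM) in LiCl-containing buffer pH 7.4; IP1 accumulation read by HTRF competition (665/620 nm).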

For assay [12], the target named is Pyruvate kinase (Leishmania mexicana) (UniProt Q27686). The assay can be described thus: qHTS Validation Assay for Inhibitors of Leishmania Mexicana Pyruvate Kinase (AID 945; active = well fitted curve in the direction sought with a large enough effect; an effect the other way counts as inactive or inconclusive;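 note: 0% = DMSO only neutral control wells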). Summed up:
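Purified LmPYK (E451W mutant, 0.2 nM) was incubated 1 h at room temperature with 0.5 mM PEP and 0.1 mM ADP in 50 mM imidazole pH 7.2, 50 mM KCl, 7 mM MgCl2; ATP formed was read by PKLight luminescence, normalized to DMSO wells.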

Assay [13] deals with Pyruvate kinase PKM (Homo sapiens) (UniProt P14618). The assay can be described thus: qHTS Assay for Activators of Human Muscle Pyruvate Kinase (AID 954; active = well fitted curve in the direction sought with a large enough effect, not every such curve was filed as active;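 note: 0% = uninhibited enzyme and -100% = no enzyme or full thiadiazolimine inhibition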). Summed up:
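Enzyme was run at intermediate activity so both inhibitors and activators could be detected. ATP formed from ADP and PEP by 0.1 nM human PKM2 during a 1 h room-temperature incubation was quantified by coupled luciferase luminescence.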

The target in assay [14] is Alpha-galactosidase A (Homo sapiens) (UniProt P06280). The assay can be described thus: Counterscreen for Glucocerebrosidase Inhibitors: qHTS Assay for Human alpha-Galactosidase at pH 4.5 (AID 992; active = well fitted curve in the direction sought with a large enough effect; an effect the other way counts as inactive or inconclusive; note: 0% is about no effect). Summed up:
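Read-out is 4-methylumbelliferone fluorescence (365 nm excitation, 440 nm emission) after a pH 10 NaOH/glycine stop. Reactions held 2 nM enzyme and 80 uM substrate at pH 4.5 for 20 min at room temperature.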

For assay [15], the target named is alpha-glucosidase (Oryza sativa, rice) (UniProt Q653V4). The assay can be described thus: Counterscreen for Glucocerebrosidase Inhibitors: qHTS Assay for Rice alpha-Glucosidase at pH 5.0 (AID 997; active = well fitted curve in the direction sought with a large enough effect; an effect the other way counts as inactive or inconclusive;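 note: 0% = full activity with enzyme and -100% = basal without enzyme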). Summed up: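 Rice alpha-glucosidase (4 nM final) with 400 uM 4-methylumbelliferyl-alpha-D-glucopyranoside in citrate buffer pH 5.0, 20 min at room temperature, stopped at pH 10; fluorescence 365/440 nm, compounds 0.7 nM–77 uM, AC50 from Hill fits.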
Background: The purpose of a counterscreen is to sort out artefacts and off-target activity.

In assay [16] the target is Alpha-galactosidase (Coffea arabica) (UniProt Q42656). The assay can be described thus: Counterscreen for Glucocerebrosidase Inhibitors: qHTS Assay for Coffee Bean alpha-Galactosidase at pH 5.9 (AID 998; active = well fitted curve in the direction sought with a large enough effect; an effect the other way counts as inactive or inconclusive;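 note: plate controls were uninhibited enzyme for no effect and no-enzyme basal signal for full effect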). The procedure, abridged:
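Green coffee bean enzyme (2 nM) with 4-methylumbelliferyl alpha-D-galactopyranoside (80 uM) in 50 mM citric acid, 0.005% Tween-20, pH 5.9, 20 min at room temperature; compounds 0.7 nM–77 uM. Stopped at pH 10, fluorescence Ex365/Em440; Hill-fit AC50.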

Assay [17] has as its target 3',5'-cyclic-AMP phosphodiesterase 4B (Homo sapiens) (UniProt Q07343). The assay can be described thus: qHTS Assay for Inhibitors of PDE-IV (AID 607; active = well fitted activation curve with a large enough effect in the main read-out, with a control signal flat, not every such curve was filed as active; note: % of control where 0% means no effect). The procedure, abridged: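 Live HEK293 cells with a modified cyclic nucleotide-gated (CNG) channel report intracellular cAMP via membrane-potential dye fluorescence (ex 535/em 590 nm). Endogenous PDE-IV was targeted. Compounds were tested at up to 22.9 uM final; RO 20-1724 100 uM served as control.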

A short description of assay [18]: NFAT Signaling Pathway (AID 444). As to conditions: Jurkat NFAT-bla M1, carbachol, beta-lactamase ratio, 5 h; at 7.69 µM (top of the series) unless noted. The procedure, abridged:
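Jurkat cells with NFAT-driven β-lactamase reporter and co-expressed M1 receptor, stimulated with carbachol (final 1 uM, ~EC50), compound titration, 5 h at 37 °C. CCF4 loaded 1 h at RT; 460/530 nm ratio gave %activity and AC50.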

Values without a mark were called inactive. Results filed as inconclusive are left out. Calls of active or inactive are those of the source. Unless noted, calls come from the whole dose curve; as a rule, active = well fitted curve in either direction with a large enough effect (not every such curve was filed as active); inconclusive = small, poorly fitted or top-dose-only effect, or another doubt; inactive = flat fitted curve, though single readings scatter. Bounds are passed on as bounds.

Sequence of Glucocorticoid receptor (Homo sapiens) (P04150 whole entry, looked up): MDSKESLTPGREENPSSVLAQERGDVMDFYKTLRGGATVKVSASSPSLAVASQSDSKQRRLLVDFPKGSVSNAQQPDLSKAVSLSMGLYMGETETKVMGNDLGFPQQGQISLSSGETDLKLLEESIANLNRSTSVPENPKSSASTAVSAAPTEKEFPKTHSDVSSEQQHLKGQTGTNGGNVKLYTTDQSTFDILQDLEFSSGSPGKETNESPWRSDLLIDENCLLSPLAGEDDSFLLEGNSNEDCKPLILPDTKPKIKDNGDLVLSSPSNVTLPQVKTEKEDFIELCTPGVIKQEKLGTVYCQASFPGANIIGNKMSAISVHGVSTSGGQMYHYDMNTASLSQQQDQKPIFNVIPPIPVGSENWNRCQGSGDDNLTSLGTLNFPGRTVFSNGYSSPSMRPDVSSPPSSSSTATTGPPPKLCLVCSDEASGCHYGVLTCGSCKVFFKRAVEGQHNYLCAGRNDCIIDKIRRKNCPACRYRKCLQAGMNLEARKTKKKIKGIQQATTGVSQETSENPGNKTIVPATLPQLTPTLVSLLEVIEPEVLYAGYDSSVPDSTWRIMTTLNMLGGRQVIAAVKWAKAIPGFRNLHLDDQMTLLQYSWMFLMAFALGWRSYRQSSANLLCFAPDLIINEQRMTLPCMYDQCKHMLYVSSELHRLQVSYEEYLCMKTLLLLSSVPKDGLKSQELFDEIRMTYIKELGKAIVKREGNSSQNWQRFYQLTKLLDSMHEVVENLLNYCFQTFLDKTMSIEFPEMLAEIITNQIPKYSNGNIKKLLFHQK
Sequence of 3',5'-cyclic-AMP phosphodiesterase 4B (Homo sapiens) (Q07343 whole entry, looked up): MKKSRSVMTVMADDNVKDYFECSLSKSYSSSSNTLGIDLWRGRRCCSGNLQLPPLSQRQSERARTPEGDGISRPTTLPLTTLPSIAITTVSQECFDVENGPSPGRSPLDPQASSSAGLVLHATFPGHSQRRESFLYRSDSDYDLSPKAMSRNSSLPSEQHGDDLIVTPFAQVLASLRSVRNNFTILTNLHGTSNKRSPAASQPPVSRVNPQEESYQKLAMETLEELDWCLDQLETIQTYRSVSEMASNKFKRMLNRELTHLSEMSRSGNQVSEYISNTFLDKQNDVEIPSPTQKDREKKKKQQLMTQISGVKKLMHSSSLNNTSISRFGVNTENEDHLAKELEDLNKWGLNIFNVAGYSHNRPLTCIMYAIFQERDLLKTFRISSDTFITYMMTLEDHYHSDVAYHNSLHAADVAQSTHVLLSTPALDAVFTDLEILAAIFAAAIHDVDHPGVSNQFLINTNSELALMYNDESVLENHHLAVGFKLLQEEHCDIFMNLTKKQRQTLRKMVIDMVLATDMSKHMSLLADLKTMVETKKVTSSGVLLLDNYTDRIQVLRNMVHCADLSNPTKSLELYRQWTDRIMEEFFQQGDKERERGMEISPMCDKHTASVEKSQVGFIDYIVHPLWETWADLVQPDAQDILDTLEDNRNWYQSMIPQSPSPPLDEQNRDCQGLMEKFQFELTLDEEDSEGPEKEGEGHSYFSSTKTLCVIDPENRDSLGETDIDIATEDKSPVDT
Sequence of Muscarinic acetylcholine receptor M1 (Rattus norvegicus) (P08482 whole entry, looked up): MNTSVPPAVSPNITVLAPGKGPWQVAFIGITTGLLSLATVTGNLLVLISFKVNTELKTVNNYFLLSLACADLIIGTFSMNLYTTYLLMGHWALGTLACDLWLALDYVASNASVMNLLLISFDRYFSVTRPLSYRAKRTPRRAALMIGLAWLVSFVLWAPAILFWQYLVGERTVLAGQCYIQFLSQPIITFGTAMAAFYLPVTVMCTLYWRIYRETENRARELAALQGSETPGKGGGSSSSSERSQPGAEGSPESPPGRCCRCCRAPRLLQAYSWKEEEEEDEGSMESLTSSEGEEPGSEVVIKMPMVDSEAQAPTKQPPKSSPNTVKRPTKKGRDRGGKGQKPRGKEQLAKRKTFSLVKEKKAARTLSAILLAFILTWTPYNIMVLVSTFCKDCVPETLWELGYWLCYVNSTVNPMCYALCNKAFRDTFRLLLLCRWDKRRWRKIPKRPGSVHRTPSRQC
Sequence of Cytochrome P450 1A2 (Homo sapiens) (P05177 whole entry, looked up): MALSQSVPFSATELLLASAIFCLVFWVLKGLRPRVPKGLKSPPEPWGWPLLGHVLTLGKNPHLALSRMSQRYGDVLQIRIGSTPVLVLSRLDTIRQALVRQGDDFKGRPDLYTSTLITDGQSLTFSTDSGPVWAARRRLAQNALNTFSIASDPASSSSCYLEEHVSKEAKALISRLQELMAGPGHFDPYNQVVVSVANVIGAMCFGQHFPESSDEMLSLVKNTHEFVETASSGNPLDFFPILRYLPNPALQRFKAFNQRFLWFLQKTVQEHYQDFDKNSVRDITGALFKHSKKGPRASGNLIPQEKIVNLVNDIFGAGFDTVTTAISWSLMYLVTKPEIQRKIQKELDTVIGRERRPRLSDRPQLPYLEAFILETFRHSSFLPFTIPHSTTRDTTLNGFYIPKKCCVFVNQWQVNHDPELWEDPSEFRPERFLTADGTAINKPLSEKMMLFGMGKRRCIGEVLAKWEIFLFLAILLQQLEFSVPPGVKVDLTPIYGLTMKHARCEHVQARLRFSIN
Sequence of Alpha-galactosidase (Coffea arabica) (Q42656 whole entry, looked up): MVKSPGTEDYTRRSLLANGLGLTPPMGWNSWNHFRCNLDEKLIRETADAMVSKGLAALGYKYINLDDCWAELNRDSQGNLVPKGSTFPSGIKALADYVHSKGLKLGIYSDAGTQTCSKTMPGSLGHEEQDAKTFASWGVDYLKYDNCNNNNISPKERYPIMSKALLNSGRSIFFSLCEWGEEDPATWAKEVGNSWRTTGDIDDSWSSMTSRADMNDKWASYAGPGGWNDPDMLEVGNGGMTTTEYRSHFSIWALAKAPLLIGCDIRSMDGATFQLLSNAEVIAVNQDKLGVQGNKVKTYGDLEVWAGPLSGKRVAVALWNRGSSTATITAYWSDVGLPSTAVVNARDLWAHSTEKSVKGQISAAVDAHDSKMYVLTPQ
Sequence of Alpha-galactosidase A (Homo sapiens) (P06280 whole entry, looked up): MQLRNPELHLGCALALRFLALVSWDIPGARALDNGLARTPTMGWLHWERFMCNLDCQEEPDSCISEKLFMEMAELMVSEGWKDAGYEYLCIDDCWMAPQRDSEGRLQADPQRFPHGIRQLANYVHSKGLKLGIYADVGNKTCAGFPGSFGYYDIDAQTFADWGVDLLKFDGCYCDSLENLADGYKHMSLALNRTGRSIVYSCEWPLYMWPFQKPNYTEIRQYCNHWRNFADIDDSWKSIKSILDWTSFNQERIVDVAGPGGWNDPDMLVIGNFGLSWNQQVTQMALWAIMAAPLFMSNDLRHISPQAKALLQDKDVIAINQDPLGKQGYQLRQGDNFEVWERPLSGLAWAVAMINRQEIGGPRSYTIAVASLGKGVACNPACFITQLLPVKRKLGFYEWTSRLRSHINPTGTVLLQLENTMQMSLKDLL
Sequence of Cytochrome P450 2C19 (Homo sapiens) (P33261 whole entry, looked up): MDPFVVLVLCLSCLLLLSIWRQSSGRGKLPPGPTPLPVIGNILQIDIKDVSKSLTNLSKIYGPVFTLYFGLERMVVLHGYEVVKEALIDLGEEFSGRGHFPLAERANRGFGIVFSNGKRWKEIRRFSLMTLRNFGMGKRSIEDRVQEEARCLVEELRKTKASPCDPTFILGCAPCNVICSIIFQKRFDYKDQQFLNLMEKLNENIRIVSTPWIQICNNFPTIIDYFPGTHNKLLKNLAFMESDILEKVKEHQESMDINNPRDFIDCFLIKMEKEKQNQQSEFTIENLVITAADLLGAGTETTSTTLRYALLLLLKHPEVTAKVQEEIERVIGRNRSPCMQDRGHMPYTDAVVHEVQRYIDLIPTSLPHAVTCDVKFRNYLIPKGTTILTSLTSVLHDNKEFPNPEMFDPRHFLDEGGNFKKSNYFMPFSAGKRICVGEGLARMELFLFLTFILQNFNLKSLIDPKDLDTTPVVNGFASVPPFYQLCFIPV
Sequence of Pyruvate kinase PKM (Homo sapiens) (P14618 whole entry, looked up): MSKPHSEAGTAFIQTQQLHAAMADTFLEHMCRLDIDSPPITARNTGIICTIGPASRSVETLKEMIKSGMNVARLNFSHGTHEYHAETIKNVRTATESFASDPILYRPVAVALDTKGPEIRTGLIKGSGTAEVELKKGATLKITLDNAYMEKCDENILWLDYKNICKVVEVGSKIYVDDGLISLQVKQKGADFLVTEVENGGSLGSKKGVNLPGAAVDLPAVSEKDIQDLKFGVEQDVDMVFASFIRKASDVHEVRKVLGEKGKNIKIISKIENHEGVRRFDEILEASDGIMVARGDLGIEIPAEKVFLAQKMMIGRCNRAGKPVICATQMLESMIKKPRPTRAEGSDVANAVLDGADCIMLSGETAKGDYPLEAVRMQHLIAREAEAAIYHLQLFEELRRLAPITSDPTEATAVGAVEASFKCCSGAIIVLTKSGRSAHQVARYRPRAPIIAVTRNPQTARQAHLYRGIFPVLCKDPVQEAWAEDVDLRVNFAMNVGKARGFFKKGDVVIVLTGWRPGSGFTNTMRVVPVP
Sequence of Pyruvate kinase (Leishmania mexicana) (Q27686 2-499 E452W): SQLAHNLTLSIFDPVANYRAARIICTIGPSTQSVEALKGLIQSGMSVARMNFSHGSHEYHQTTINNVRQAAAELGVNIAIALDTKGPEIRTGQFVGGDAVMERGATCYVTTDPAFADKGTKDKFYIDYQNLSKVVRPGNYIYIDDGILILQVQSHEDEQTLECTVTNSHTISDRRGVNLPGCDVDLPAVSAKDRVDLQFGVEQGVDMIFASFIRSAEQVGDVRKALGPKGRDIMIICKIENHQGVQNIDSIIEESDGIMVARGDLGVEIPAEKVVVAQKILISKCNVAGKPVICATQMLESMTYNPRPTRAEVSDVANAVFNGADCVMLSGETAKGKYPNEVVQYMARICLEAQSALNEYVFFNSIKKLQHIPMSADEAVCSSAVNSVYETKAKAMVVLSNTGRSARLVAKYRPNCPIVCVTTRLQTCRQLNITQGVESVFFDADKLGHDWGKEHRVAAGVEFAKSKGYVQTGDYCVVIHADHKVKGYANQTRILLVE

As for `CCNC(=O)[C@@H]1O[C@@H](n2cnc3c(N)ncnc32)[C@@H](O)[C@H]1O`, the activity change, negative = inhibition in assay [1] was -6.61% [at 38 µM]. The Potency result in assay [2], in assay [6], in assay [8], in assay [10] and in [11] was “inactive” in each case. Further, the activity, negative = inhibition in assay [3] is 24.4% [at 38 µM]. Moreover, the Potency in [4] and in assay [5] was more than 46 µM in each case. The molecule was called inactive in [7], in assay [9], in assay [12], in assay [13], in assay [14] and in assay [15]. Also, the outcome in [16] was inactive.

As for `Cc1ccc(S(=O)ON2CCC(C(=O)O)(c3ccccc3)CC2)cc1` (stereo not drawn), the results for the activity change, negative = inhibition in assay [1] and in [6] were -1.29% and 5.44% [at 11.4 µM], respectively. Also, the activity, negative = inhibition in assay [3] was 8.69%. For the same molecule, the results for the Potency in assay [4] and in [5] were more than 46 µM and more than 9.22 µM, respectively. The molecule was classed as inactive in assay [17]. Further, the Potency entry in assay [8] is “inactive”.

In the case of `CN(C)[C@@H]1C(=O)C(C(N)=O)=C(O)[C@]2(O)C(=O)C3=C(O)c4c(O)cccc4[C@](C)(O)[C@H]3C[C@@H]12`, the activity change, negative = inhibition in assay [1] was -8.78%; in assay [18], 15.2%; in assay [6] it was -5.55% [at 11.4 µM]. In addition, the activity, negative = inhibition in assay [3] was -10.5%. Also, the Potency in [4] was more than 46 µM; in [5], more than 9.22 µM. Besides, in assay [17], the call was inactive.

`O=P(O)(OP(=O)(O)c1ccccc1)c1ccccc1` (tested in a mixture with another compound): the activity change, negative = inhibition in assay [1] was -8.54%; in [18], -3.07%; in assay [6], 3.03% [at 11.4 µM]. For the same molecule, the activity, negative = inhibition in assay [3] is 2.23%. In addition, the values for the Potency in assay [4] and in assay [5] were more than 46 µM and more than 9.22 µM, respectively. The outcome in assay [17] was inactive.

`O=C1C[C@@H]2OCC=C3CN4CC[C@]56c7ccccc7N1[C@@H]5[C@@H]2[C@H]3C[C@H]46` (tested in a mixture with another compound): the results for the activity change, negative = inhibition in assay [1] and in assay [6] were 5.95% and 1.78% [at 11.4 µM], respectively. In addition, the result in assay [17] was inactive.

For the molecule `C[C@@H]1[C@H]2C=C[C@@H]1[C@@H](c1c3ccc(=O)c(O)c-3oc3c(O)c(O)ccc13)[C@@H]2C(=O)O`, the activity change, negative = inhibition in assay [1] is -14.3%; in assay [18], 3.07%. In addition, the Potency is more than 46 µM in assay [4] and more than 9.22 µM in assay [5]. In addition, in assay [17], the result was inactive.

As to `CC[C@H]1CN2CCc3cc(OC)c(OC)cc3[C@H]2C[C@@H]1C[C@H]1NCCc2c1[nH]c1ccc(O)cc21`, the activity change, negative = inhibition in [1] is -118% (active); in assay [18] it was -128% (active); in [6] it was -2.73% [at 11.4 µM]. Further, the Potency entry in assay [2] is “inactive”. Moreover, the Potency in assay [4] was more than 46 µM; in assay [5], more than 9.22 µM. Besides, in assay [17], the molecule was classed as inactive.

`O=C(O)[C@H]1CCN1`: the activity change, negative = inhibition in [1] was -3.07% [at 38 µM]; in [18], 0.684% [at 38 µM]. Further, the Potency entry in [2], in assay [6], in assay [10] and in assay [11] was “inactive” each time. In [3], the activity, negative = inhibition was 3.4% [at 38 µM]. In addition, in assay [4], the Potency is more than 46 µM. Also, the result in assay [17], in assay [7], in [9], in [12], in assay [13] and in [14] was inactive. Moreover, the outcome in [15] and in assay [16] was inactive.
